In PubChem BioAssay (NCATS) one finds Potency and activity change, negative = inhibition data, which are given here for 43 compounds.

Records with an inconclusive call do not appear. A number with no mark means an inactive call. The source made the active and inactive calls. The call rests on the fitted dose curve; in most records, active means well fitted inhibition curve with a large enough effect; inconclusive means small, poorly fitted or top-dose-only effect; inactive means no such curve, though single readings can be large or run the other way.

The test system of assay [1] is Zika virus NS2B-NS3 protease (unlinked complex). In words: Primary screen GU Rhodamine qHTS for Zika virus inhibitors: Unlinked NS2B-NS3 protease assay (AID 1347159). Further: nearly all actives have a fitted effect of over 60% in size. The essentials: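 Percent inhibition derives from the 15-min fluorescence change (ex 480, em 540 nm), normalized to no-enzyme and no-inhibitor wells. Reactions contained 25 nM NS2B-NS3 complex and 1.5 microM substrate in 10 mM Tris-HCl pH 8.0.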

Assay [2] relates to Zika virus NS2B-NS3 protease (linked construct). The assay can be described thus: Primary screen NINDS Rhodamine qHTS for Zika virus inhibitors (AID 1347160). Further: nearly all actives have a fitted effect of over 55% in size. The essentials:
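In 10 mM Tris-HCl pH 8.0 containing 0.01% Tween 20, linked NS2B-NS3 protease (25 nM final) is exposed to test compounds for 15 min. Cleavage of 1.5 microM Rhodamine110 substrate is tracked by fluorescence over 15 min.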
On the % scale 0 is the no-effect control and ±100 the full control effect; potency means the concentration at half of the fitted maximal effect.

Consider `CSCC1OC(n2cnc3c(=O)[nH]cnc32)C(O)C1O` (stereo unspecified), for which the Potency result in assay [1] and in assay [2] was “inactive” throughout.
As to `CC1(C(=O)O)CC[C@]2(C(=O)OC3OC(CO)C(O)C(O)C3O)CC[C@]3(C)C(=CCC4[C@@]5(C)CC[C@H](OC6OCC(O)C(O)C6OC6OC(CO)C(O)C(O)C6O)C(C)(C)C5CC[C@]43C)C2C1` (stereo partly specified), the Potency entry in assay [1] and in assay [2] was “inactive” each time.
On to `N#Cc1cc(-c2n[nH]c(-c3ccncc3)n2)ccn1`, for which the Potency entry in assay [1] and in assay [2] was “inactive” each time.
On to `CC(=O)O[C@@H]1[C@@H](O)[C@H](C)O[C@@H](O[C@H]2[C@@H]3C=CO[C@@H](O[C@@H]4O[C@H](CO)[C@@H](O)[C@H](O)[C@H]4OC(C)=O)[C@@H]3[C@@]3(CO)O[C@@H]23)[C@@H]1OC(=O)/C=C/c1ccc(O)cc1`, for which the Potency result in assay [1] and in assay [2] was “inactive” each time.
Consider `CCC(=O)OCC(=O)[C@@]1(OC(=O)CC)[C@@H](C)C[C@H]2[C@@H]3CCC4=CC(=O)C=C[C@]4(C)[C@@]3(F)[C@@H](O)C[C@@]21C`, for which the Potency entry in assay [1] and in assay [2] was “inactive” each time.
On to `C=C1C(OC(C)=O)CCC2(C)CC3(O)OC(=O)C(C)=C3CC12` (stereo unspecified), for which the Potency result in assay [1] and in assay [2] was “inactive” throughout.
Turning to `CC1=CCC2C(C)(C)CCCC2(C)C1CC12OC1C(O)C(CO)=CC2O` (stereo unspecified), the Potency result in assay [1] and in assay [2] was “inactive” in each case.
As to `COc1cncc(C#Cc2ccccn2)c1`, the Potency entry in assay [1] and in assay [2] was “inactive” each time.
With `Cc1ccc(C)c(S(=O)(=O)n2cnc3ccccc32)c1`, the Potency entry in assay [1] and in assay [2] was “inactive” each time.
On to `Cc1c(C)c(NCC(=O)N(C)C2CCN(Cc3ccc(C(N)=O)cc3)CC2)c(C)c(C)c1N`, for which the Potency entry in assay [1] and in assay [2] was “inactive” throughout.
Turning to `C=C(COC(=O)C(C)C)C1Oc2cc(C(C)=O)ccc2C1OC(=O)C(C)C` (stereo unspecified), the Potency result in assay [1] and in assay [2] was “inactive” in each case.
Consider `COC(=O)[C@@H](NC(=O)[C@H](CC(C)C)NC(=O)N(Cc1ccccc1)C[C@@H](O)[C@H](Cc1ccccc1)NC(=O)OC(C)(C)C)C(C)C`, for which the activity change, negative = inhibition in assay [1] was 14.8% [at 19.1 µM]. For the same compound, in assay [2], the Potency entry was “inactive”.
Take `C/C=C(/C)C(=O)OC1C2OC2C2(CO2)C2C3OC(=O)C(C)C3CCC12C` (stereo unspecified): the Potency entry in assay [1] and in assay [2] was “inactive” throughout.
`C=CC(C)(CC/C=C(\C)C(=O)OC[C@H]1O[C@@H](OC(C)(C=C)CC/C=C(\C)C(=O)O[C@H]2[C@H](O)[C@@H](O)[C@H](OC(C)(C=C)CC/C=C(\C)C(=O)O)O[C@@H]2CO)[C@H](O)[C@@H](O)[C@@H]1O)O[C@@H]1O[C@H](CO)[C@@H](O)[C@H](O)[C@H]1O` (stereo partly specified): the Potency entry in assay [1] and in assay [2] was “inactive” throughout.
`COc1cc(O)cc(O[C@@H]2O[C@H](CO)[C@@H](O[C@@H]3OC[C@](O)(CO)[C@H]3O)[C@H](O)[C@H]2O)c1OC`: the Potency result in assay [1] and in assay [2] was “inactive” each time.
As for `CC1C(=O)OCC2=CC[N+]3([O-])CCC(OC(=O)C(C)(O)C1(C)O)C23` (stereo unspecified), the Potency result in assay [1] and in assay [2] was “inactive” each time.
Turning to `C=C(C)[C@@H]1CC[C@]2(C(=O)O)CC[C@]3(C)C(CCC4[C@]5(C)C(CC[C@]43C)C(C)(C)[C@@H](O)[C@@H]5C(=O)O)C12` (stereo partly specified), the Potency result in assay [1] and in assay [2] was “inactive” in each case.
In the case of `COc1cnc(-n2cnc(C)n2)c2[nH]cc(C(=O)C(=O)N3CCN(C(=O)c4ccccc4)CC3)c12`, the Potency entry in assay [1] and in assay [2] was “inactive” each time.
With `COc1ccc(C2COc3cc(O)ccc3C2)c(O)c1OC` (stereo unspecified), the Potency result in assay [1] and in assay [2] was “inactive” throughout.
In the case of `CCC(C)/C=C(C)/C=C/C1=CC2=C(Cl)C(=O)C(C)(O)C(=O)C2(O)C(OC)O1` (stereo unspecified), the Potency was 15.8 µM (active) in assay [1] and 10 µM (active) in assay [2].
For `C=C(CO)C(=O)O[C@H]1C[C@@]23O[C@@H]2CC/C(=C/[C@H]2OC(=O)C(=C)[C@H]12)CO[C@H]3O`, the Potency entry in assay [1] and in assay [2] was “inactive” throughout.
For the compound `COc1cc(C(C)=O)ccc1O[C@@H]1O[C@H](CO[C@@H]2OC[C@@H](O)[C@H](O)[C@H]2O)[C@@H](O)[C@H](O)[C@H]1O`, the Potency entry in assay [1] and in assay [2] was “inactive” in each case.
For the compound `CC[C@@H](C)[C@H](N)C(=O)N1Cc2ccccc2C1`, the Potency result in assay [1] and in assay [2] was “inactive” in each case.
On to `N#Cc1cccc(-c2nc(-c3cccnc3)no2)c1`, for which the Potency result in assay [1] and in assay [2] was “inactive” each time.
As for `COc1ccc(C(=O)CC(=O)O)c2c1C=CC(C)(C)O2`, the Potency entry in assay [1] and in assay [2] was “inactive” throughout.
As to `CCC(=O)N1CCc2cc(OC)c(O)cc2C1`, the Potency result in assay [1] and in assay [2] was “inactive” each time.
Regarding `COc1c(O)cc2c(c1O)C(=O)O[C@H](C)[C@H]2O`, the Potency entry in assay [1] and in assay [2] was “inactive” each time.
`O=[N+]([O-])c1cc(Cl)ccc1S(=O)(=O)N1CCN(Cc2ccccc2)CC1`: the Potency entry in assay [1] and in assay [2] was “inactive” each time.
In the case of `CO[C@@H]1[C@]2(O)C(=O)N3/C=C\C(C)(C)c4[nH]c5ccccc5c4/C=C\3C(=O)N2[C@]23[C@H](CO)C(C)(C)N2c2ccccc2[C@]13O`, the Potency result in assay [1] and in assay [2] was “inactive” each time.
Regarding `CC(=O)OC(C)C(C)(O)C(=O)O[C@@H]1CC[C@]2(C)CC(=O)C(=C(C)C)C[C@H]2[C@]1(C)OC(C)=O` (stereo partly specified), the Potency result in assay [1] and in assay [2] was “inactive” throughout.
Consider `CN(C)C(=O)C(O)C(Cc1ccccc1)NC(=O)c1cc2cc(Cl)ccc2[nH]1` (stereo unspecified), for which the Potency result in assay [1] and in assay [2] was “inactive” in each case.
Regarding `CC1=CC(=O)C2C(C)(C)CCC[C@]2(C)[C@H]1CC[C@H](C)CC(=O)O` (stereo partly specified), the Potency result in assay [1] and in assay [2] was “inactive” throughout.
Regarding `C[C@@H]1C(=O)O[C@H]2[C@H]1CC[C@@]1(C)C(=O)C=C[C@@](C)(O)[C@H]21`, the Potency result in assay [1] and in assay [2] was “inactive” each time.
As for `C/C=C1\[C@H](O[C@@H]2O[C@H](CO)[C@@H](O)[C@H](O)[C@H]2O)OC=C(C(=O)OCCc2ccc(O)cc2)[C@H]1CC(=O)OCCc1ccc(O)cc1`, the Potency entry in assay [1] and in assay [2] was “inactive” each time.
In the case of `CC(=O)OCC1=C[C@@H]2OC(=O)C3=CO[C@@H](O[C@@H]4O[C@H](CO)[C@@H](O)[C@H](O)[C@H]4O)[C@H]1[C@@H]32`, the Potency result in assay [1] and in assay [2] was “inactive” each time.
With `COCCCc1sc(-c2ccccc2)nc1C(=O)Nc1ccccc1-c1nc2cc(CN3CCCC3)cnc2s1`, the Potency entry in assay [1] and in assay [2] was “inactive” in each case.
Turning to `C=C1CCC2C(C)(C(=O)O)CCCC2(C)C1CC/C(C)=C\CO` (stereo unspecified), the Potency entry in assay [1] and in assay [2] was “inactive” in each case.
On to `C[C@@H]1O[C@@H](O[C@H]2[C@H](OC(=O)[C@]34CCC(C)(C)C[C@H]3C3=CCC5[C@@]6(C)C[C@@H](O)[C@@H](O)[C@@](C)(CO)C6[C@H](O)C[C@@]5(C)[C@]3(C)CC4)OC[C@H](O)[C@@H]2O)[C@H](O)[C@H](O)[C@H]1O[C@@H]1OC[C@@H](O)[C@H](O[C@H]2O[C@H](C)[C@@H](O)[C@H](O)[C@@H]2O)[C@H]1O` (stereo partly specified), for which the Potency entry in assay [1] and in assay [2] was “inactive” each time.
`COCC1OC(n2cnc3c(=O)[nH]cnc32)C(O)C1O` (stereo unspecified): the Potency result in assay [1] and in assay [2] was “inactive” in each case.
For the compound `Cc1ncc(NC(=O)c2ccc(CN3CCN(C)CC3)c(C(F)(F)F)c2)cc1Nc1nccc(-c2cccnc2)n1`, the Potency result in assay [1] and in assay [2] was “inactive” in each case.
Consider `N[C@@H](CCNCc1ccc(Cl)cc1)C(=O)N1CCCCC1`, for which the Potency entry in assay [1] and in assay [2] was “inactive” each time.
As to `C=CC(C)(O)CC/C=C(\C)C(=O)O[C@@H]1[C@@H](O)[C@H](OC(C)(C=C)CC/C=C(\C)C(=O)O[C@@H]2O[C@H](CO)[C@@H](O)[C@H](O)[C@H]2O)O[C@H](CO)[C@H]1OC(=O)/C(C)=C/CCC(C)(O)C=C` (stereo partly specified), the Potency entry in assay [1] and in assay [2] was “inactive” in each case.
Turning to `CSC(=O)OCC1=C[C@@H]2OC(=O)C3=CO[C@@H](O[C@@H]4O[C@H](CO)[C@@H](O)[C@H](O)[C@H]4O)[C@H]1[C@@H]32`, the Potency entry in assay [1] and in assay [2] was “inactive” in each case.
